The values that follow come from article PMC7862700, “An all-to-all approach to the identification of sequence-specific readers for epigenetic DNA modifications on cytosine”.

Holding throughout (test): DAPPL (digital affinity profiling via proximity ligation, sequencing); 10 mM Tris-HCl pH 7.5, 50 mM NaCl, 1 mM DTT, 4% glycerol, room temperature, 30 min; GST-TFs on glutathione beads, 16-mer random dsDNA library, 0.1% formaldehyde crosslink after washing; high values mean tight binding
One experiment has as its target T1, FLI1 (Homo sapiens, UniProt Q01543 1-452).
T1 sequence: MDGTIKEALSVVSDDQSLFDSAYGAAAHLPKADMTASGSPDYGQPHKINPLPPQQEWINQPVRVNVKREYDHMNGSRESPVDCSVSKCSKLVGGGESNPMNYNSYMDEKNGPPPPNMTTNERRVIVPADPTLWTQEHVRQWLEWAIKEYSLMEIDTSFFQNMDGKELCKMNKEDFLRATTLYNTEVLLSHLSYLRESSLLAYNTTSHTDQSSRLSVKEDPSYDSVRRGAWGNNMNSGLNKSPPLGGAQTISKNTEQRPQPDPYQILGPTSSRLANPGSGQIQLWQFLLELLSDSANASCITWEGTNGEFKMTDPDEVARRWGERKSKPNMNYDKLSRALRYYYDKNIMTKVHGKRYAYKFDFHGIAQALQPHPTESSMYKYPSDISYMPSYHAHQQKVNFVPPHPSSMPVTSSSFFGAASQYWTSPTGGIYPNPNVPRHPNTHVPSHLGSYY
Particulars: protein: recombinant; tags: N-terminal GST; dsDNA, one strand shown. The method in brief: (§1)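 The binding signal reported is, for every hexamer, its read frequency for a factor over its read frequency for the tag-only sample. Reads came from pools of yeast-expressed, GST-fused human transcription factors on glutathione beads, barcoded with DNA and mixed with that sample, which were incubated with 200 nmole of a random double-stranded 16-mer DNA library in Tris/NaCl/DTT/glycerol buffer at room temperature for 30 min. After washing, the pools were crosslinked with 0.1% formaldehyde, proximity-ligated with BsaI/T4 ligase for 1 h at 37 °C, PCR-amplified and sequenced on an Illumina NextSeq500.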

The target of another experiment is T2, ELK1 (Homo sapiens, UniProt P19419 1-428).
T2 sequence: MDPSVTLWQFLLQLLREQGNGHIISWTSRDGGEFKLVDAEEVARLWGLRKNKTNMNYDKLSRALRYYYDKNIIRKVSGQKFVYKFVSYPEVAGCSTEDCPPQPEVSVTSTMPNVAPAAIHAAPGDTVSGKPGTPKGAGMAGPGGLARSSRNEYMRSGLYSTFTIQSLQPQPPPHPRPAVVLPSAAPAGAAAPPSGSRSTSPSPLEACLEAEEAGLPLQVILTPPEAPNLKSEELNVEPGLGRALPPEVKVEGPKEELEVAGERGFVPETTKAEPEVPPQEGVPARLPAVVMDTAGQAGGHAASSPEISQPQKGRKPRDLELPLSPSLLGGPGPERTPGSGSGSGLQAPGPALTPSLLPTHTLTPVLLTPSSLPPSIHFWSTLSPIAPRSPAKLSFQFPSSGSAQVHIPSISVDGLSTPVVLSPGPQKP
The following applies: protein: recombinant; tags: N-terminal GST; dsDNA, one strand shown. Put shortly:
as §1

The next experiment addresses T3, GABPA (Homo sapiens, UniProt Q06546 1-454).
T3 sequence: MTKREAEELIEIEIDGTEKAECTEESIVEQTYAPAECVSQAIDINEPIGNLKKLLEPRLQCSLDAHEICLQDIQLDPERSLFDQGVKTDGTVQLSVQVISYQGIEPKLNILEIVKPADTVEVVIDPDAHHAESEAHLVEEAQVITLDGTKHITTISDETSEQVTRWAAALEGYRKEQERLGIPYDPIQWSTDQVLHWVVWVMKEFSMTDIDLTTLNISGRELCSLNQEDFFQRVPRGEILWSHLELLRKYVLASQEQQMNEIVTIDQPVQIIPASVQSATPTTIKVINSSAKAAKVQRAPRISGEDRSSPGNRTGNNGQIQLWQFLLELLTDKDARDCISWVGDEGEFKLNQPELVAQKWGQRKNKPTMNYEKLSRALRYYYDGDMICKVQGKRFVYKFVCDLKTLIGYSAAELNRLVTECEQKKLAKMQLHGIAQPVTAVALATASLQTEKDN
The following applies: protein: recombinant; tags: N-terminal GST; dsDNA, one strand shown. Put shortly: as §1

In the next experiment the target is T4, ERG (Homo sapiens, UniProt P11308 1-479).
T4 sequence: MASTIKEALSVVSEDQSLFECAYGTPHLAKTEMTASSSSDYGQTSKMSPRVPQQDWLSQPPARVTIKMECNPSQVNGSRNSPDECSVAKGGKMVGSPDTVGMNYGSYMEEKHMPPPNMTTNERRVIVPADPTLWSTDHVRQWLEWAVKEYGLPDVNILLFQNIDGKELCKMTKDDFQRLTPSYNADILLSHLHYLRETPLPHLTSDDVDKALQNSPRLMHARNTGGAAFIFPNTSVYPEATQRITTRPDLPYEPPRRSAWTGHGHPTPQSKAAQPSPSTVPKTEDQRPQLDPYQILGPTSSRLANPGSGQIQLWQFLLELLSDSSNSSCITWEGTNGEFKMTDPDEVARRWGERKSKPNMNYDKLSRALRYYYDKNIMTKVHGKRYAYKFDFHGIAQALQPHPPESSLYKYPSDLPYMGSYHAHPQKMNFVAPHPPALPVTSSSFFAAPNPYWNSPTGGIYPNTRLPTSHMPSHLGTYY
Particulars: protein: recombinant; tags: N-terminal GST; dsDNA, one strand shown. Put shortly: as §1

The target in another experiment is ELF1 (Homo sapiens, UniProt P32519 1-619). Particulars: protein: recombinant; tags: N-terminal GST; dsDNA, one strand shown. The method in brief: as §1
Another experiment deals with T5, EHF (Homo sapiens, UniProt Q9NZC4 1-300).
T5 sequence: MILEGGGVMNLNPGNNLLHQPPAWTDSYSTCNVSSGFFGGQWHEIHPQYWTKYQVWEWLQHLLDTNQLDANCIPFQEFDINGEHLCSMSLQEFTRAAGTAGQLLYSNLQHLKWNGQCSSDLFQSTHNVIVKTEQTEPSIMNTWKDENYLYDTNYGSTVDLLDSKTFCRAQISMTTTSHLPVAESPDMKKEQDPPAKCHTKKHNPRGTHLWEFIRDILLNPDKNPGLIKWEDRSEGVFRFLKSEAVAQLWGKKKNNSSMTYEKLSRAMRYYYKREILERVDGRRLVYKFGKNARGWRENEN
Particulars: protein: recombinant; tags: N-terminal GST; dsDNA, one strand shown. Put shortly:
as §1

Another experiment addresses SPI1 (Homo sapiens, UniProt P17947 1-270). The following applies: protein: recombinant; tags: N-terminal GST; dsDNA, one strand shown. Put shortly: as §1
A further experiment addresses SPIB (Homo sapiens, UniProt Q01892 1-262). The following applies: protein: recombinant; tags: N-terminal GST; dsDNA, one strand shown. Put shortly:
as §1

Another experiment concerns the target T6, ELK3 (Homo sapiens, UniProt P41970 1-407).
T6 sequence: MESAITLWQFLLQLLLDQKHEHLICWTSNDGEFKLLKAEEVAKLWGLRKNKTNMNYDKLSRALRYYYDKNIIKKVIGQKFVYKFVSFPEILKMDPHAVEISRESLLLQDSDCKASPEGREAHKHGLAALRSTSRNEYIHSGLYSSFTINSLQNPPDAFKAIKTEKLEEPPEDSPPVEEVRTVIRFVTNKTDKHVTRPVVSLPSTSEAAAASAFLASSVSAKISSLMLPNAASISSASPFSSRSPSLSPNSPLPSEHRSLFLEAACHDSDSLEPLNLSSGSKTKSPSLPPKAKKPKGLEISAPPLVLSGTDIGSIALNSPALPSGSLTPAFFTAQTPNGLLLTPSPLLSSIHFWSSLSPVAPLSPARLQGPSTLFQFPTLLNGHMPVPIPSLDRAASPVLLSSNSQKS
Particulars: protein: recombinant; tags: N-terminal GST; dsDNA, one strand shown. Put shortly:
as §1

Another experiment has as its target T7, FEV (Homo sapiens, UniProt Q99581 1-238).
T7 sequence: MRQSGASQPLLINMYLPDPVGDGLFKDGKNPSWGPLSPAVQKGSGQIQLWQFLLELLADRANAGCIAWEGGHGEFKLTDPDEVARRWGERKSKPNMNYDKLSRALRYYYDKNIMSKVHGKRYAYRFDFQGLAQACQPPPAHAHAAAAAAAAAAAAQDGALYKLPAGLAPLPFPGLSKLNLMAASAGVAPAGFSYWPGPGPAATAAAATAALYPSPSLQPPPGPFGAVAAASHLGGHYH
Particulars: protein: recombinant; tags: N-terminal GST; dsDNA, one strand shown. The method in brief: as §1

The target in the next experiment is ETV5 (Homo sapiens, UniProt P41161 1-510). The following applies: protein: recombinant; tags: N-terminal GST; dsDNA, one strand shown. The method in brief:
as §1

A further experiment concerns the target HSF1 (Homo sapiens, UniProt Q00613 1-529). The following applies: protein: recombinant; tags: N-terminal GST; chain copies: 3; dsDNA, one strand shown. Put shortly:
as §1

A further experiment has as its target T8, SPIC (Homo sapiens, UniProt Q8N5J4 1-248).
T8 sequence: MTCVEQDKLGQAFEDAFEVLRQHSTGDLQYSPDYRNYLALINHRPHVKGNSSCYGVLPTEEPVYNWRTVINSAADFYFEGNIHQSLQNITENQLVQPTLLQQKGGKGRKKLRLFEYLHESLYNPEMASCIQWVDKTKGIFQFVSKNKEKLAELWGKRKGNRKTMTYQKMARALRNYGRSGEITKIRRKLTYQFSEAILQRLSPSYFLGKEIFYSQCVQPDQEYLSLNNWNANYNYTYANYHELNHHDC
Particulars: protein: recombinant; tags: N-terminal GST; dsDNA, one strand shown. Put shortly: as §1

The target of another experiment is ELF4 (Homo sapiens, UniProt Q99607 1-663). Particulars: protein: recombinant; tags: N-terminal GST; dsDNA, one strand shown. Put shortly: as §1
The target in another experiment is T9, ELK4 (Homo sapiens, UniProt P28324-2 1-405).
T9 sequence: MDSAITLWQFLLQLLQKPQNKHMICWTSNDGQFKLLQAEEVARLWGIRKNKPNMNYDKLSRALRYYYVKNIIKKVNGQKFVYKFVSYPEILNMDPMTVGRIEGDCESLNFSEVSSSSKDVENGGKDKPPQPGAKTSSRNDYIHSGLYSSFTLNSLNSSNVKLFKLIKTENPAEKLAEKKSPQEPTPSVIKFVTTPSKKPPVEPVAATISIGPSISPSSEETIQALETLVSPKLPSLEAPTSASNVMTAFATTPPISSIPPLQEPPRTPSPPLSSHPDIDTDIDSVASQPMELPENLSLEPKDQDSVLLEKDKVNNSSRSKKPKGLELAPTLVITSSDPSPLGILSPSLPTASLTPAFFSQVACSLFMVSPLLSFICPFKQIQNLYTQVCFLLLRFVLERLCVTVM
Particulars: protein: recombinant; tags: N-terminal GST; dsDNA, one strand shown. The method in brief: as §1

In the next experiment the target is T10, ELF3 (Homo sapiens, UniProt P78545 1-371).
T10 sequence: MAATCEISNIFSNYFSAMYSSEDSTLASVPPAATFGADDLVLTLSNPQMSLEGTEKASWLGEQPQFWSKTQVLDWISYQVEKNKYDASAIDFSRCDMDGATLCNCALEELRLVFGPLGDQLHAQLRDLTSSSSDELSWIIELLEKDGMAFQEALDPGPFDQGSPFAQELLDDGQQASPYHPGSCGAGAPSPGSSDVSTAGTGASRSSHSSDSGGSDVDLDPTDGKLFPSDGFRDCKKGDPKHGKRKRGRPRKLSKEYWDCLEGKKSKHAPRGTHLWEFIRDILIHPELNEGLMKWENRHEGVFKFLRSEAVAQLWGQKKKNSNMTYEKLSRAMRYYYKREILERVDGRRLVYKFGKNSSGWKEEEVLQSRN
Particulars: protein: recombinant; tags: N-terminal GST; dsDNA, one strand shown. The method in brief:
as §1

Another experiment concerns the target CRX (Homo sapiens, UniProt O43186 1-299). Particulars: protein: recombinant; tags: N-terminal GST; dsDNA, one strand shown. The method in brief:
as §1

The target of the next experiment is ETV1 (Homo sapiens, UniProt P50549 1-477). The following applies: protein: recombinant; tags: N-terminal GST; dsDNA, one strand shown. The method in brief:
as §1

Chain of HSF1 (Q00613 whole entry): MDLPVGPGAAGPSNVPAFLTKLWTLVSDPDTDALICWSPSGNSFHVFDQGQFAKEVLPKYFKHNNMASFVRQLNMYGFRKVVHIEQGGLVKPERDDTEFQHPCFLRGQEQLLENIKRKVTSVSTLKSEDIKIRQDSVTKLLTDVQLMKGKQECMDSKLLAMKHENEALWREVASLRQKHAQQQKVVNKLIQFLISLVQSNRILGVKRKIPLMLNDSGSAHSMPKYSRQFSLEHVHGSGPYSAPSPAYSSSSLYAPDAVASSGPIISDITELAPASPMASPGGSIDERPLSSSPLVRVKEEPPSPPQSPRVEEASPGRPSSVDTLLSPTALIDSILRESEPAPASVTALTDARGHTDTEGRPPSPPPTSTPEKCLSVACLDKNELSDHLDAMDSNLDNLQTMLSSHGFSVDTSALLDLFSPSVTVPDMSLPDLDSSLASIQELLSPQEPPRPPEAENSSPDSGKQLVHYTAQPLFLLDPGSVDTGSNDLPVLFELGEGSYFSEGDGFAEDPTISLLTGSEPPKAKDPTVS
Chain of ETV1 (P50549 whole entry): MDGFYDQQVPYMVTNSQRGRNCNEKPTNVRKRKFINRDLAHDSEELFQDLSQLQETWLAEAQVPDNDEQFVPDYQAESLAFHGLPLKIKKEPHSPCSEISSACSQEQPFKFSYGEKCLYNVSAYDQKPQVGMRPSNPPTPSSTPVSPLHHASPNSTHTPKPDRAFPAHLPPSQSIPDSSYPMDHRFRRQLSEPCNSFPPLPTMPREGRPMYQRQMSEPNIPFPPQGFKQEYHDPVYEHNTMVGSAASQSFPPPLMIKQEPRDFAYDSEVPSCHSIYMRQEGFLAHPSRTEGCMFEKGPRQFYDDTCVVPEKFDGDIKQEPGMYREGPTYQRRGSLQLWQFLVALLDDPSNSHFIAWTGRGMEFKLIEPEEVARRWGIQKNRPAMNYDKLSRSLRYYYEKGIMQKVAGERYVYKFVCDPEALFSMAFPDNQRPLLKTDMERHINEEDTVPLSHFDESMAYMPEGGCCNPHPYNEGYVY
Chain of ELF4 (Q99607 whole entry): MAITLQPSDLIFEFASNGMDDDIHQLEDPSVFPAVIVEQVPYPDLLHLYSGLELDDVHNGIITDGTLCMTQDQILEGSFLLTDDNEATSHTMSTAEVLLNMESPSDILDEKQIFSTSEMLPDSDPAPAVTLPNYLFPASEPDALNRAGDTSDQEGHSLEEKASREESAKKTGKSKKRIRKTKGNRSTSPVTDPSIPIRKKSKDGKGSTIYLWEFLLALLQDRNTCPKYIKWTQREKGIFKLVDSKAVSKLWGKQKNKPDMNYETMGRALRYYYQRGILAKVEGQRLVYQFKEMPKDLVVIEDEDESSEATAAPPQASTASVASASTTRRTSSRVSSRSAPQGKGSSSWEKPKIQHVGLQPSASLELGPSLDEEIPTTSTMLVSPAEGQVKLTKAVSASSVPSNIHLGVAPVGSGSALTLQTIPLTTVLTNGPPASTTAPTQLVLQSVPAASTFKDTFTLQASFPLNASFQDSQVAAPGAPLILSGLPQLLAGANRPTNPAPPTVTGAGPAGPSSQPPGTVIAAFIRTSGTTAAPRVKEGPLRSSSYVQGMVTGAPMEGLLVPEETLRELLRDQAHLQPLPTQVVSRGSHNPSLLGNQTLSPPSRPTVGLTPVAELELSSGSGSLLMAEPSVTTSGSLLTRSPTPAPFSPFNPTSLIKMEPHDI
Chain of ETV5 (P41161 whole entry): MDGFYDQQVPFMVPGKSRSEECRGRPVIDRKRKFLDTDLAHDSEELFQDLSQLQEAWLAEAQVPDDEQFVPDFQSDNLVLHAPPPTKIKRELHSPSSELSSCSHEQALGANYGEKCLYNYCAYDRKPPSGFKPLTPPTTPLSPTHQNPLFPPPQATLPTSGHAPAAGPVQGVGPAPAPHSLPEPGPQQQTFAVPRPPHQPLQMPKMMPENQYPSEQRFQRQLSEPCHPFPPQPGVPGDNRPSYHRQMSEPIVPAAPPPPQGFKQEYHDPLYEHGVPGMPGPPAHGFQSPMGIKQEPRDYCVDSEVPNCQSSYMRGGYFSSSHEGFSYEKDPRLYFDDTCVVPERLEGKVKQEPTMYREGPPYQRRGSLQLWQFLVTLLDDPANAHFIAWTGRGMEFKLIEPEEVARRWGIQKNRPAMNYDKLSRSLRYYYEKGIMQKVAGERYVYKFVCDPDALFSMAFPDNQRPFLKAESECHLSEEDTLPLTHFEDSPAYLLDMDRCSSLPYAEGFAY
Chain of CRX (O43186 whole entry): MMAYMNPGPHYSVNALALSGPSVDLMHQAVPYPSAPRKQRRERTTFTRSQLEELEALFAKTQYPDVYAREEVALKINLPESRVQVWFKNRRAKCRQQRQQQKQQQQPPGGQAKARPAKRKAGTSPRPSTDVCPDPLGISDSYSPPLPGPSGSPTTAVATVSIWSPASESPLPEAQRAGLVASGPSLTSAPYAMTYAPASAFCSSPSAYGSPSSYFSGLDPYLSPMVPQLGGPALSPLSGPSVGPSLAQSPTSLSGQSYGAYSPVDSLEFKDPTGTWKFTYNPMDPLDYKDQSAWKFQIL
Chain of SPIB (Q01892 whole entry): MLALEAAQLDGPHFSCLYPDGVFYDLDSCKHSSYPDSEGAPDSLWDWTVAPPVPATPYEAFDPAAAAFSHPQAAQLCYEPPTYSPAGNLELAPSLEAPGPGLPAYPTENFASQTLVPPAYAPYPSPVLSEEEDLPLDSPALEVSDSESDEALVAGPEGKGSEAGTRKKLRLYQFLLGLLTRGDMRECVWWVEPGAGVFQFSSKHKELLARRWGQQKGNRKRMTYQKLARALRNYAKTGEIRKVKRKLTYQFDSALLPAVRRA
Chain of ELF1 (P32519 whole entry): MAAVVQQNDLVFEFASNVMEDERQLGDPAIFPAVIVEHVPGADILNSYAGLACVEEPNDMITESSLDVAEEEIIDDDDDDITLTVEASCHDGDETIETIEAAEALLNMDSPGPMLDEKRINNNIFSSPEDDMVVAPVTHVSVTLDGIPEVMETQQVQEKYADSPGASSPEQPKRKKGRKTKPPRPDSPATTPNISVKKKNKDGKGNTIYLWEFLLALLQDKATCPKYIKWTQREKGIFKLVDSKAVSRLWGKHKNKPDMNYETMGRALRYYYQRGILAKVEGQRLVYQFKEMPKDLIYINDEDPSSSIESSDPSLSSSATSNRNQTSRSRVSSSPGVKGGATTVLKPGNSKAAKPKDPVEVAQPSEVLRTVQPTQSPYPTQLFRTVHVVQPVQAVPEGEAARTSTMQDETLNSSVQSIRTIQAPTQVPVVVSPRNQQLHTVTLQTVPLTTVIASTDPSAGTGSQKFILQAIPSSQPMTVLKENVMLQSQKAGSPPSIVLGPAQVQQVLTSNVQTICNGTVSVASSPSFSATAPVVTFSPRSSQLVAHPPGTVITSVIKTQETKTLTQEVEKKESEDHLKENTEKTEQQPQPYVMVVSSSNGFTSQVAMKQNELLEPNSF

As to CGAACT, the binding signal with FLI1 is 1.16 fold enrichment (6-mer frequency, TF over GST control); with ELK1 it was 1.17 fold enrichment (6-mer frequency, TF over GST control); with GABPA, 1.24 fold enrichment (6-mer frequency, TF over GST control); with ERG, 1.06 fold enrichment (6-mer frequency, TF over GST control); with ELF1, 1.24 fold enrichment (6-mer frequency, TF over GST control); in the experiment with EHF, 1.17 fold enrichment (6-mer frequency, TF over GST control). Moreover, the binding signal is 1.16 fold enrichment (6-mer frequency, TF over GST control) with SPI1; 1.03 fold enrichment (6-mer frequency, TF over GST control) with SPIB; 1.13 fold enrichment (6-mer frequency, TF over GST control) in the experiment with ELK3; 1.16 fold enrichment (6-mer frequency, TF over GST control) with FEV; 1.19 fold enrichment (6-mer frequency, TF over GST control) with ETV5; 1.48 fold enrichment (6-mer frequency, TF over GST control) with HSF1. Moreover, the binding signal in the experiment with SPIC was 1.01 fold enrichment (6-mer frequency, TF over GST control); in the experiment with ELF4, 1.12 fold enrichment (6-mer frequency, TF over GST control); with ELK4, 1.15 fold enrichment (6-mer frequency, TF over GST control); with ELF3, 1.02 fold enrichment (6-mer frequency, TF over GST control); with CRX, 1.05 fold enrichment (6-mer frequency, TF over GST control); with ETV1, 1.1 fold enrichment (6-mer frequency, TF over GST control).
